From the supplement of paper PMC6522484
± gives the standard deviation of the averaged measurements.

Columns and labels:
DLD1 [1] = assay: cell viability (CellTiter-Glo) relative to plate median (fraction of plate median); higher = more viable cells; details: 5 µM; treatment time 24 h; reporter: 7TFP
Method in brief: (§1)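 Normalisation used webcellHTS2 in additive mode without log transformation, scaling each well's luminescence to the plate median. The luminescence was firefly luciferase or CellTiterGlo, read on a Tecan F500 from parallel plates of colorectal cancer cells stably transduced with lentiviral TCF/Wnt firefly luciferase reporters. Those cells had been given library compounds at a final 5 µM for 24 h, and two independent replicates were averaged.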

HCT116 = assay: as above; details: 5 µM; treatment time 24 h; reporter: TCF4/Wnt
Method in brief: as §1

SW480 [2] = assay: as above; details: 5 µM; treatment time 24 h; reporter: 7TFP
Method in brief: as §1

DLD1 [3] = assay: TCF/Wnt firefly luciferase reporter signal relative to plate median (fraction of plate median); higher = higher Wnt reporter signal; details: 5 µM; treatment time 24 h; reporter: 7TFP
Method in brief: as §1

SW480 [4] = assay: as above; details: 5 µM; treatment time 24 h; reporter: 7TFP
Method in brief: as §1

Row | Compound | cell viability (DLD1 [1]) | cell viability (HCT116) | cell viability (SW480 [2]) | TCF/Wnt firefly luciferase reporter signal (DLD1 [3]) | TCF/Wnt firefly luciferase reporter signal (SW480 [4])
1 | C[C@@H]1O[C@@H](O[C@H]2C[C@@H](O)[C@]3(CO)[C@H]4[C@H](O)C[C@]5(C)[C@@H](C6=CC(=O)OC6)CC[C@]5(O)[C@@H]4CC[C@]3(O)C2)[C@H](O)[C@H](O)[C@H]1O | 0.99 ± 0.085 | 0.401 ± 0.29 | 1.02 ± 0.14 | 0.128 ± 0.13 | 0.146 ± 0.12
2 | CNC(Cc1c[nH]c2ccccc12)C(=O)O (stereo not given) | 1.06 ± 0.11 | 0.975 ± 0.0057 | 1 ± 0.011 | 1.03 ± 0.13 | 0.98 ± 0.13
3 | CCC(C)C(=O)OC1CC2(C)C(c3ccoc3)OC(=O)CC23OC2(C)OC34C(OC(=O)C(C)C)C3(O)C(OC(=O)C5(C)OC5C)C5(C)CC3(O)C(C)(C5CC(=O)OC)C14O2 (stereo not given) | 1.09 ± 0.071 | 1.12 ± 0.11 | 1.08 ± 0.014 | 1.045 ± 0.0071 | 1.13 ± 0.014
4 | CC(Cc1ccc(O)cc1)NCC(O)c1cc(O)cc(O)c1 (stereo not given) | 1.04 ± 0.068 | 1.1 ± 0.099 | 0.967 ± 0.012 | 0.9645 ± 0.0035 | 0.945 ± 0.013
5 | NC(N)=NOCC[C@H](N)C(=O)O | 1.08 ± 0.092 | 1.03 ± 0.035 | 1.03 ± 0.035 | 1.05 ± 0.042 | 0.991 ± 0.013
6 | COc1ccc(CCN2CCC(Nc3nc4ccccc4n3Cc3ccc(F)cc3)CC2)cc1 | 0.977 ± 0.089 | 0.982 ± 0.069 | 1.06 ± 0.021 | 1.01 ± 0.017 | 1.035 ± 0.0071
7 | CN1C[C@H](CNC(=O)OCc2ccccc2)C[C@@H]2c3cccc4c3c(cn4C)C[C@H]21 | 1.03 ± 0.049 | 1.03 ± 0.069 | 1.09 ± 0.057 | 0.986 ± 0.049 | 1.01 ± 0.052
8 | N[C@H](CO)Cc1ccccc1 | 0.998 ± 0.059 | 0.982 ± 0.12 | 0.981 ± 0.0042 | 0.901 ± 0.09 | 0.761 ± 0.19
9 | C=CCC1(C(C)CCC)C(=O)NC(=S)NC1=O (stereo not given) | 1.03 ± 0.076 | 1.18 ± 0.23 | 0.951 ± 0.0028 | 1.02 ± 0.035 | 0.794 ± 0.011
10 | Cc1cc(O)ccc1Cl | 1.04 ± 0.035 | 0.994 ± 0.023 | 1.02 ± 0.028 | 0.941 ± 0.015 | 0.834 ± 0.069
11 | CC(=O)Oc1ccc(/C=C/c2cc(OC(C)=O)cc(OC(C)=O)c2)cc1 | 1.05 ± 0.042 | 1.02 ± 0.014 | 1.09 ± 0.021 | 1.14 ± 0.26 | 1.17 ± 0.078
12 | CC[C@@H](CO)NC(=O)[C@@H]1C=C2c3cccc4[nH]cc(c34)C[C@H]2N(C)C1 | 0.968 ± 0.045 | 1.02 ± 0.028 | 0.957 ± 0.054 | 1.04 ± 0.028 | 1.075 ± 0.0071
13 | O=[N+]([O-])O[C@H]1CO[C@H]2[C@@H]1OC[C@H]2O[N+](=O)[O-] | 1 | 1.07 ± 0.014 | 1.05 ± 0.028 | 1.02 ± 0.11 | 1.11
14 | O=C(O)CF | 0.951 ± 0.049 | 0.968 ± 0.059 | 1.035 ± 0.0071 | 1.05 ± 0.014 | 1.07 ± 0.042
15 | CC(C)C[C@H](CN)CC(=O)O | 1.03 ± 0.073 | 1.05 ± 0.1 | 1.04 ± 0.014 | 1.09 ± 0.064 | 0.936 ± 0.011
16 | NC(=O)c1ccc(N)nc1 | 1.1 ± 0.13 | 1.1 | 1.01 ± 0.16 | 1.01 ± 0.067 | 0.91 ± 0.037
17 | CC(=O)NC1CCSC1=O (stereo not given) | 1.03 ± 0.055 | 1.01 ± 0.019 | 1.03 ± 0.028 | 1.02 ± 0.12 | 0.902 ± 0.12
